Laboratory results as given in PubChem BioAssay.
The source made the active and inactive calls.

Tests used:
[1] = binders of probe aFSTL3 on microarray, primary screen, stem cell growth factor project, biochemical, small-molecule microarray, fluorescence 635/667 (AID 1064); details: higher = more signal;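 note: measures binding of the biotinylated anti-FSTL3 antibody to printed compounds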
[2] = binders from COS7 lysate, DM2A8 probe, primary screen, torsin A project, cell lysate, small-molecule microarray, fluorescence 635/667 (AID 1065); details: higher = more signal, COS7 lysate expressing mutant human TOR1A
[3] = binders of probe aFGF2 on microarray, primary screen, stem cell growth factor project, biochemical, small-molecule microarray, fluorescence 635/667 (AID 1067); details: higher = more signal;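 note: measures binding of biotinylated aFGF2 protein to printed compounds on slides; z-score merges feature fluorescence and signal-to-noise across triplicate slides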
[4] = binders of probe aFGF10 on microarray, primary screen, stem cell growth factor project, biochemical, small-molecule microarray, fluorescence 635/667 (AID 1071); details: higher = more signal;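 note: score merges 667 nm spot intensity and signal to noise from triplicate slides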
[5] = target: Neurogenic locus notch homolog protein 2 (Homo sapiens) (UniProt Q04721); assay: Notch2 binders on small-molecule microarrays, primary screen, biochemical, small-molecule microarray, 635 nm fluorescence, stem cell growth factors (AID 1073); details: Notch2 binding, higher = more signal
[6] = target: Pro-neuregulin-1, membrane-bound isoform (Homo sapiens) (UniProt Q02297); assay: NRG1 binders on small-molecule microarrays, primary screen, psychiatric disease protein project, biochemical, small-molecule microarray, fluorescence 635/667 (AID 1075); details: NRG1 binding, 635 nm fluorescence, higher = more signal;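 note: score combines 667 nm spot fluorescence with signal to noise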
[7] = test system: Neuregulin-1 EGF-like domain; assay: binders of neuregulin-1 EGF-like domain, primary screen, biochemical, small-molecule microarray, 635 nm fluorescence (AID 1081); details: small-molecule microarray binding, higher = more signal;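 note: binding of the protein to compounds printed on small-molecule microarray slides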
[8] = FRG1 promoter luciferase signal modulators, primary screen, FRG1 inhibition for FSHD, cell-based, C2C12 myotubes, firefly/Renilla luciferase, luminescence (AID 1084); details: higher = more signal, called active from +8 up or from −8 down
[9] = binders of probe aFST on microarray, primary screen, stem cell growth factor project, biochemical, small-molecule microarray, fluorescence 635/667 (AID 1086); details: higher = more signal;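 note: score merges 667 nm fluorescence with signal-to-noise of each printed compound spot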
[10] = binders of probe aHhip on microarray, primary screen, stem cell growth factor project, biochemical, small-molecule microarray, fluorescence 635/667 (AID 1087); details: higher = more signal;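 note: score merges spot fluorescence at 667nm with spot signal to noise ratio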
[11] = test system: PRMT1 (protein arginine N-methyltransferase 1); assay: PRMT1 binders on small-molecule microarrays, primary screen, biochemical, small-molecule microarray, 635 nm fluorescence (AID 1088); details: small-molecule microarray binding, higher = more signal;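 note: binding of Prmt1 protein to compounds spotted on small-molecule microarray slides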
[12] = yeast growth modulation, basal conditions, primary screen, YJM789 clinical isolate, OD600, 24 h (AID 1089);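 note: growth of clinical yeast isolate S. cerevisiae YJM 789 seeded 1000 cells per well; test concentration not given here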; details: S. cerevisiae YJM789 growth, higher = more signal, called active from +8 up or from −8 down
[13] = fission yeast growth modulation, primary screen, strain 972, OD600, 24 h, no modulator (AID 1090);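 note: basal condition with compound alone and no growth modifier present; test concentration not given here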; details: S. pombe 972 growth, higher = more signal, called active from +8 up or from −8 down
[14] = S. cerevisiae growth modulation with rapamycin, primary screen, strain BY4716, OD600, 96 h (AID 1091); details: higher = more signal, called active from +8 up or from −8 down; note: test concentration not given here
[15] = target: Torsin-1A-interacting protein 2 (Homo sapiens) (UniProt Q8NFQ8); assay: LULL1 binders on small-molecule microarray, primary screen, cell lysate, human LULL1 lysate, 635/667 nm fluorescence (AID 1092); details: hLULL1 lysate binding, 635 nm fluorescence, higher = more signal;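 note: probe is lysate of COS7 cells overexpressing human LULL1; score merges per-feature 667 nm fluorescence with signal-to-noise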
[16] = E. coli growth modulation, two-sided OD650, primary screen, E. coli filamentation project, strain DRC41, 24 h (AID 1093); details: OD650, 24 h, higher = more signal, called active from +8 up or from −8 down;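 note: MC1000 strain lacking acrAB efflux and sulA so SOS filamentation is blocked; test concentration not given here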
[17] = small-molecule microarray binders of probe aLefty2, primary screen, biochemical, biotinylated probe, 635/667 nm fluorescence (AID 1094); details: higher = more signal;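 note: score merges spot fluorescence near 667 nm with spot signal-to-noise ratio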
[18] = test system: Noggin (protein binding on small-molecule microarray); assay: Noggin binders on small-molecule microarray, primary screen, biochemical, 635/667 nm fluorescence (AID 1095); details: 635 nm fluorescence, higher = more signal;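 note: score merges 667 nm feature fluorescence with signal to noise over triplicate slides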
[19] = target: Neurogenic locus notch homolog protein 3 (Homo sapiens) (UniProt Q9UM47); assay: NOTCH3 binders on small-molecule microarray, primary screen, biochemical, 635/667 nm fluorescence (AID 1096); details: NOTCH3 binding, 635 nm fluorescence, higher = more signal
[20] = small-molecule microarray binders of probe aEGFR, primary screen, biochemical, biotinylated probe, 635/667 nm fluorescence (AID 1097); details: higher = more signal;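 note: probe is a biotinylated anti-EGFR antibody binding compounds printed on slides; score combines fluorescence near 667 nm and signal to noise of each spot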

Neurogenic locus notch homolog protein 3 (Homo sapiens), sequence (Q9UM47 whole entry, looked up): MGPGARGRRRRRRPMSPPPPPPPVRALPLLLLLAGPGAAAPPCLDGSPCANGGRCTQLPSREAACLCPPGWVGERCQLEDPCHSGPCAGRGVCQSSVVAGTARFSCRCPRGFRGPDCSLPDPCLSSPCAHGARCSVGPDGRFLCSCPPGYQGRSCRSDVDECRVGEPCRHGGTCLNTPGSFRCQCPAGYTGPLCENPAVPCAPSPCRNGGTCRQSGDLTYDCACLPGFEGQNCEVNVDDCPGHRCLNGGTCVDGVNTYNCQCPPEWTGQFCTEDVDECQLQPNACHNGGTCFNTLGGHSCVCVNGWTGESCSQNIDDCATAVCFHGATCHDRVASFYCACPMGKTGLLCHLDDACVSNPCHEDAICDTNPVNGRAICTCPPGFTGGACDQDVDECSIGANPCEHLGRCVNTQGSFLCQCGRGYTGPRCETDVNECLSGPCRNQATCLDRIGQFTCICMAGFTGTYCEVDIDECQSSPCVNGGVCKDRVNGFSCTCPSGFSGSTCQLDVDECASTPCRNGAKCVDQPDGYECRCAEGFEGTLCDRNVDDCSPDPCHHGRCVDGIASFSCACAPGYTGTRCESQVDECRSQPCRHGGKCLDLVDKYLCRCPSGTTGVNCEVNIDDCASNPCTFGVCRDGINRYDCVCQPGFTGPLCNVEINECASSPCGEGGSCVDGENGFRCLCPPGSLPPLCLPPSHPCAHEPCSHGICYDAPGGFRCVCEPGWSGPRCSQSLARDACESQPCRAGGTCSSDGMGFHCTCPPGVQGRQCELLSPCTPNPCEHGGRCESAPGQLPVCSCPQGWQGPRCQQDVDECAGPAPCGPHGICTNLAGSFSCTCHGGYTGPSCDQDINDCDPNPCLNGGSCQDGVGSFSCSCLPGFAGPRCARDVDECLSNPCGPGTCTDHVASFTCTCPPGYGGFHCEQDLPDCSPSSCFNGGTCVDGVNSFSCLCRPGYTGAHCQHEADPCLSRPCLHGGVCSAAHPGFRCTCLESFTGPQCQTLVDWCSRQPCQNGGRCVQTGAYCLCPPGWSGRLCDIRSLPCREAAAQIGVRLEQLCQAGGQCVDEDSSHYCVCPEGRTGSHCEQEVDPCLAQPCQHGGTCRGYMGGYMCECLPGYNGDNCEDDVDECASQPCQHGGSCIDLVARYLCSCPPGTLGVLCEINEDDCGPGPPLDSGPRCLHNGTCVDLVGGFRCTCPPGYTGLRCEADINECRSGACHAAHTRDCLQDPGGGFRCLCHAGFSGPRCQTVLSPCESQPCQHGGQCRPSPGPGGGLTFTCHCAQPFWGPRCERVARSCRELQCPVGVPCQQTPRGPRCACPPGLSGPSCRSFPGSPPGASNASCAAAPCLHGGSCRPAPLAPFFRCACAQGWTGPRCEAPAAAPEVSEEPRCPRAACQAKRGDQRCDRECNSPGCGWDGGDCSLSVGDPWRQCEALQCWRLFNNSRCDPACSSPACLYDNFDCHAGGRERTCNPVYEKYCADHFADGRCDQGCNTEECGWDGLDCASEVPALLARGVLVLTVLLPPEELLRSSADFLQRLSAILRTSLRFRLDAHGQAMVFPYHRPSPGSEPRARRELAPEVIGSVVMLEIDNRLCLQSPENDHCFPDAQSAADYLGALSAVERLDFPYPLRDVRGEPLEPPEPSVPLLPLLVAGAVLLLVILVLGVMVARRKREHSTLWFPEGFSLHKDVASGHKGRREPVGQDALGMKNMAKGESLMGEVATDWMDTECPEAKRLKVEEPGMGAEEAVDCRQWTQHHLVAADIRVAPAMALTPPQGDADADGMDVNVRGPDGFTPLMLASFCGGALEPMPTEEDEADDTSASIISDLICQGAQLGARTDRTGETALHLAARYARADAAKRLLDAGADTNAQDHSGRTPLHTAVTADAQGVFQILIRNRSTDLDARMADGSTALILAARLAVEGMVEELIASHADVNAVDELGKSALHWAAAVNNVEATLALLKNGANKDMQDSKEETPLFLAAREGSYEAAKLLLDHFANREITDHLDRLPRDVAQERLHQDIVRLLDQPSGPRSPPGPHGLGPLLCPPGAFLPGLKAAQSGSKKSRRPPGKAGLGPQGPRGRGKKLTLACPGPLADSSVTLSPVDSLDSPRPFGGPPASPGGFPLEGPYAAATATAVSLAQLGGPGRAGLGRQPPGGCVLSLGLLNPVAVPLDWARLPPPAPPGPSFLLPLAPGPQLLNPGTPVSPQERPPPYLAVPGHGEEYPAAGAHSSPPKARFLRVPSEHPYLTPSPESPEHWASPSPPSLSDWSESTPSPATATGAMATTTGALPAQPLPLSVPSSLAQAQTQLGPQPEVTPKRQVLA
Torsin-1A-interacting protein 2 (Homo sapiens), sequence (Q8NFQ8 whole entry, looked up): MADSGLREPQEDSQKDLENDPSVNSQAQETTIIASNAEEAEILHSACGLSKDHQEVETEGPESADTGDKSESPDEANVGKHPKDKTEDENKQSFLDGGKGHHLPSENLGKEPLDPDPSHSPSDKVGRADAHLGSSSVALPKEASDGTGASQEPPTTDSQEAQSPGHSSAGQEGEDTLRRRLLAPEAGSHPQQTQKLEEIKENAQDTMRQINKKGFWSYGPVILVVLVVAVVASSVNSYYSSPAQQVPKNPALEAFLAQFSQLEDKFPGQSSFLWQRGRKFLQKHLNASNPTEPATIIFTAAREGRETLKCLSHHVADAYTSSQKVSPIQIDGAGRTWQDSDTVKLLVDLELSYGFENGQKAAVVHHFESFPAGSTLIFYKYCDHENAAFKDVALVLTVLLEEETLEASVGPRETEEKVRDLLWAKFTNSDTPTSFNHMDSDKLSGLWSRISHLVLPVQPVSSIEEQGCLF
Pro-neuregulin-1, membrane-bound isoform (Homo sapiens), sequence (Q02297 whole entry, looked up, the tested form may be a part, canonical isoform): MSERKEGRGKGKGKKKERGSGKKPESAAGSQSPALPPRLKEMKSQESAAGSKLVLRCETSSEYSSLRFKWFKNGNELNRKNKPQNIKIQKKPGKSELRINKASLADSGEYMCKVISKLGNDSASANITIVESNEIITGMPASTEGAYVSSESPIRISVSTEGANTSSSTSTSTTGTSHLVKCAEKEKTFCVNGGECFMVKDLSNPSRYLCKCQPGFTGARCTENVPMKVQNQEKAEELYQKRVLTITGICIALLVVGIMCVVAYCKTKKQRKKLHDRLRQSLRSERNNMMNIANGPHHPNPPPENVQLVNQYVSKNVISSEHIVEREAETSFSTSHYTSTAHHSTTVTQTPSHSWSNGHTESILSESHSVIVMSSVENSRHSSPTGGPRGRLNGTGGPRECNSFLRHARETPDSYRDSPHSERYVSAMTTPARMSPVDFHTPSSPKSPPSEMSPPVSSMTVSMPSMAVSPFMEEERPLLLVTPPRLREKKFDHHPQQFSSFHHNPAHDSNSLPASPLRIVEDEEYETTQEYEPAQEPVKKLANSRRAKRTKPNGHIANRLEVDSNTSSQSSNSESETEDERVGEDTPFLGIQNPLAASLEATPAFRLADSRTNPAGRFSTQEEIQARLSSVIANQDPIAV

Compound | composite z-score [1] | composite z-score [2] | composite z-score [3] | composite z-score [4] | composite z-score [5] | composite z-score [6] | composite z-score [7] | z-score [8] | composite z-score [9] | composite z-score [10] | composite z-score [11] | z-score [12] | z-score [13] | z-score [14] | composite z-score [15] | z-score [16] | composite z-score [17] | composite z-score [18] | composite z-score [19] | composite z-score [20]
COc1ccc(C#Cc2ccc3c(c2)[C@]2(C(=O)N3)[C@H](C(=O)O)[C@H]3C(=O)O[C@H](c4ccccc4)[C@H](c4ccccc4)N3[C@@H]2c2ccc(OCCO)cc2)cc1 | -0.397 | 0.959 | -0.0344 | 0.903 | 0.357 | 1.88 | 0.976 | -0.176 (inactive) | 0.794 | 0.122 | 1.55 | 2.76 (inactive) | -0.0666 (inactive) | 1.08 (inactive) | 2.37 | 2.26 (inactive) | 0.054 | 1 | 1.1 | -0.0433
CN(C)CCCNC(=O)[C@@]1(Cc2ccccc2I)c2ccccc2C(=O)N(Cc2ccccc2Cl)[C@H]1c1ccc(CO)cc1 | 1.17 | -0.576 | 0.0516 | 0.617 | 0.0497 | 1.47 | 1.25 | -2.07 (inactive) | 0.294 | -0.181 | 0.9 | -0.531 (inactive) | -19.8 (active) | -2.99 (inactive) | 2.78 | -1.7 (inactive) | 0.222 | -0.819 | -0.063 | 0.147
COC(=O)C(CC#Cc1ccc2c(c1)[C@]1(C(=O)N2)[C@H](c2ccc(O)cc2)N2[C@H](c3ccccc3)[C@H](c3ccccc3)OC(=O)[C@H]2[C@@H]1C(=O)O)C(=O)OC | -0.331 | -0.11 | -0.132 | 0.206 | 0.63 | 0.82 | 0.798 | 0.831 (inactive) | 1.25 | 0.0505 | 0.439 | 1.22 (inactive) | -0.489 (inactive) | -0.922 (inactive) | 2.96 | -1.28 (inactive) | -0.166 | 0.307 | 0.64 | -0.0152
C=CCN1C(=O)[C@@]2(O[C@@H](CCn3cc([C@H](O)c4ccccc4)nn3)[C@H]([Si](C)(C)c3ccc(OC)cc3)[C@H]2C)c2cc(NC(=O)c3ccc(OC)cc3)ccc21 | 0.027 | 0.321 | 0.0084 | 0.0737 | 0.147 | 0.56 | 0.531 | -1.36 (inactive) | 0.101 | 0.185 | 0.948 | 1.05 (inactive) | 0.0445 (inactive) | 0.7 (inactive) | 1.72 | 0.859 (inactive) | -0.0615 | 0.551 | 0.422 | -0.0564
COC(=O)C(CC#Cc1ccc2c(c1)[C@]1(C(=O)N2)[C@H](c2ccc(OCCO)cc2)N2[C@H](c3ccccc3)[C@H](c3ccccc3)OC(=O)[C@H]2[C@@H]1C(=O)O)C(=O)OC | 0.915 | 0.831 | 0.102 | 0.727 | 0.85 | 2.03 | 1.26 | -0.434 (inactive) | 1.37 | 0.398 | 1.53 | 2.49 (inactive) | -0.0363 (inactive) | -0.881 (inactive) | 3.1 | 1.95 (inactive) | 0.607 | 0.612 | 0.822 | 0.374
CN1C(=O)C2C=CC(C(O)c3ccc(F)cc3)N(N3CCCCC3)C2C1=O (stereo not given) | 1.1 | 1.72 | 0.344 | 0.139 | 1.44 | 1.17 | 1.19 | 0.532 (inactive) | 0.713 | 0.0274 | 1.07 | 1.15 (inactive) | 1.27 (inactive) | 2.06 (inactive) | 2.78 | -1.17 (inactive) | 0.682 | -0.513 | 0.721 | 0.204
COc1ccc([Si](C)(C)[C@H]2[C@H](CCO)O[C@@]3(C(=O)N(Cc4cccc(N5CCOC5=O)c4)c4ccccc43)[C@@H]2C)cc1 | -0.167 | -0.16 | -0.034 | 0.674 | 0.849 | 0.843 | 0.783 | -2.15 (inactive) | -0.292 | 0.0373 | 1.39 | 2.81 (inactive) | -0.406 (inactive) | 34 (active) | 2.39 | 0.228 (inactive) | 0.514 | 0.459 | 1.14 | -0.0973
COc1cc2c(cc1OC)CN(C(=O)[C@@H]1[C@H]3C(=O)O[C@H](c4ccccc4)[C@H](c4ccccc4)N3[C@H](c3ccc(O)cc3)[C@@]13C(=O)Nc1ccc(C#CCNC(N)=O)cc13)CC2 | -0.133 | -0.121 | -0.0616 | 0.411 | 0.578 | 0.559 | 0.544 | 0.238 (inactive) | 0.75 | -0.0994 | 0.666 | 1.1 (inactive) | 1.27 (inactive) | 1.48 (inactive) | 1.22 | 0.364 (inactive) | 0.0835 | 1.03 | 0.802 | -0.0455
O=C1OCCC=C[C@H]2OC34C=CCN(Cn5nnc6ccccc65)C(=O)[C@H]3N(CCCCCO)C(=O)[C@@H]4C12 (stereo not given in full) | 0.122 | 1.66 | -0.176 | -0.328 | -0.407 | 2.18 | 1.48 | -0.21 (inactive) | -0.118 | -0.306 | -0.285 | -0.0057 (inactive) | -0.439 (inactive) | -0.506 (inactive) | 1.43 | 0.141 (inactive) | -0.0674 | -0.825 | -0.135 | -0.2
C=CCNC(=O)[C@H]1[C@@H]2C(=O)O[C@@H](c3ccccc3)[C@@H](c3ccccc3)N2[C@@H](c2ccc(OCCO)cc2)[C@]12C(=O)N(C(=O)OCCOC)c1ccc(C#CC3=CCCCC3)cc12 | -0.0822 | 0.967 | -0.0711 | 1.13 | 0.844 | 1.43 | 1.28 | -0.974 (inactive) | 0.344 | -0.0296 | 1.55 | 0.573 (inactive) | 0.656 (inactive) | 2.97 (inactive) | 2.76 | 1.89 (inactive) | -0.0477 | 0.826 | 1.09 | -0.0237
